Compounds without any hit were thinned out: in the full panel of roughly 83,000, 20% have a hit.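 Results are percent growth after 48 hours of single-concentration exposure. 100 means growth as in untreated cells, lower positive values show inhibition; negative values down to -100 show cell death.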 A number with no mark means an inactive call. Calls of active or inactive are those of the source. The calls were made as follows: active = growth percent below 10; inactive = the rest.

In this assay the test system is HL-60(TB) leukemia. In words: NCI-60 one-dose screen, 48 h (100 = growth as untreated, 0 = no growth, -100 = all killed). The note with it: 10 µM unless noted.
With `COC(=O)c1cccc([N+](=O)[O-])c1`, the growth is 121%.

Regarding `COC(=O)CCc1c(/C=C2\N=C(c3ccc[nH]3)C=C2OC)[nH]c(C)c1C(=O)OCc1ccccc1`, the growth was -14.3% (active).

On to `CC(C)(C)OC(=O)N1CCN(CCn2cc(C(F)(F)F)c3c(Cl)ncnc32)CC1`, for which the growth was 16.4%.

With `COc1cc(/C=C/C(=O)c2c(C)nc3ccccc3c2C)ccc1OCCCOc1cc2c(cc1OC)C(=O)N1CCC[C@H]1C=N2`, the growth is -33% (active). Turning to `CC/C(=C(/c1ccc(Cl)cc1)c1ccc(OCCN2CCCC2)cc1)c1ccccc1`, the growth was 17.4%. As for `Cc1ccc(C(=O)Nc2ccc(CN3CCN(C)CC3)c(C(F)(F)F)c2)cc1C#Cc1cnc(N)c2ccccc12`, the figure is -37.9% (active); as for `COC(=O)/C=C1\SC(=Nc2ccc(C(F)(F)F)cc2)N(CCc2c[nH]c3ccccc23)C1=O`, -55.4% (active). As for `COC(=O)C(C(=O)OC)C(Br)C(Br)C(Br)c1ccccc1` (stereo not given), the figure is 20.9%. In the case of `CCOC(CNC(=O)c1cccc([N+](=O)[O-])c1)OCC`, the growth was 105%. With `CC1=CC2OC34COC3CC(OC(=O)C(F)(F)F)C4(C)C2(C)CC1` (stereo not given), the growth is 114%. As for `C(=C\c1ccccc1)/CN1CCN(C(c2ccccc2)c2ccccc2)CC1`, the figure is 85.3%; as for `Oc1ccc(Cl)cc1-c1cc(-c2ccc(Cl)cc2)n[nH]1`, 60.4%; as for `COc1cccc2c1O/C(=C\c1ncc([N+](=O)[O-])n1C)C2=O`, -14.8% (active). As for `O=C(Cc1ccccc1)c1ccc(O)c(Cl)c1`, the figure is -21.1% (active). As for `CN(C)c1ccc2oc(=O)c3ccccc3c2c1`, the figure is 143%; as for `Cc1c(O)nc(N)[nH]c1=O`, 137%. As for `CN(C)CCOc1nc2c3ccncc3cc(-c3cccc(Cl)c3)c2c2cnccc12`, the growth is 33.4%. As for `CN(C)C(=O)Oc1cccc([N+](C)(C)C)c1`, the figure is 91%; as for `COc1cc2c(Nc3ccc(-c4ccc(N)cc4)cc3)ncnc2c(OC)c1OC`, 11.7%; as for `CCN(CC)CCOc1ccc(/C(=C(\Cl)c2ccccc2)c2ccccc2)cc1`, 75.9%. As for `COc1cc(-c2nc(SC(C)C)nc(Nc3ccccc3C)c2C#N)cc(OC)c1OC`, the figure is 103%. As for `O=C1Nc2c(ccc(Cl)c2Cl)/C1=C/c1cc(Br)c(O)c(Br)c1`, the figure is 33%; as for `O=[N+]([O-])c1cccc(/C=N/NC(=S)NC23CC4CC(CC(C4)C2)C3)c1`, 101%; as for `O=C(N/N=C/c1ccccc1O)c1ccccc1O`, 4.12% (active). With `CCCNC(=O)Oc1ccc(/C(=C(\C)c2ccccc2)c2ccc(OCCCN(C)C)cc2)cc1`, the growth was 65.3%. `COc1ccc(-c2nc(SCCC(C)C)nc(N/N=C\c3ccccc3O)c2C#N)cc1`: the growth is 83.6%. On to `COc1cccc(-c2nc3occn3c2-c2ccnc(NCCNS(=O)(=O)c3cccc4ccccc34)n2)c1`, for which the growth was 121%. As for `N#Cc1c(NC(=O)c2ccco2)[n+]([O-])c2cc(Cl)c(Cl)cc2[n+]1[O-]`, the figure is 91.8%. As for `Clc1ccc(-c2n[nH]c3c2Cc2ccccc2-3)cc1Cl`, the growth was 100%. To `COc1cc2c(=O)n(CC3CCCCC3)c3c4cc[nH]c4ncc3c2cc1OC` belongs 42.9%.

Regarding `COc1ccc2c(c1)nnc1c3cccnc3[nH]c21`, the growth is -31.4% (active).

As for `CCCC(CCC)Oc1ccc(CCCC2=C(O)c3ccccc3C(=O)C2=O)cc1`, the growth was 37.5%. On to `CCOc1cccc(/C=N/NC(=O)c2ccc(Nc3ccnc(C(F)(F)F)c3)cc2)c1O`, for which the growth is 37.7%. As for `O=C(c1ccccc1)C(Sc1ccccc1)c1ccccc1` (stereo not given), the figure is 84.1%; as for `Nc1nc2ccc([C@@H]3Nc4ccc5[nH]ncc5c4[C@H]4[C@H]5CCC(C5)[C@H]43)cc2s1`, 12.4%. As for `COc1cccc(/C=C2\Oc3cc(OCCCN4CCCC4)ccc3C2=O)c1`, the figure is 81%; as for `Cc1nc2c(O)cccc2cc1CO`, 81.7%.

Regarding `COc1cc(/C=C/c2ccnc3ccccc23)cc(OC)c1OC`, the growth was 15.7%. With `Cc1nc2nc(N)nc(N)c2nc1C`, the growth was 94.2%. To `Cc1cc(N2CCCC2)nc(NCc2cc(Nc3ccnc4cc(Cl)ccc34)ccc2F)n1` belongs -61.1% (active).

Source of the values: PubChem BioAssay (NCI).
